Test results published in a collection of fitness landscapes (doi:10.1016/j.celrep.2020.107928).
In all, about 81,000 sequences were measured (“one-hybrid fitness for binding NBS DNA”: median about -0.1, highest 2% from about 0.36 on). Many of the other results were omitted from the sample, so the highest values are more common in it than they were.

B1: Caulobacter ParB omega fusion; a variant is named by its letters at X, in order, B8GW30 (parent)
chain: MESVVVGEPGMSEGRRGLGRGLSALLGEVDAAPAQAPGEQLGGSREAPIEILQRNPDQPRRTFREEDLEDLSNSIREKGVLQPILVRPSPDTAGEYQIVAGERAWRAAQRAGLKTVPIMVRELDDLAVLEIGIIENVQRADLNVLEEALSYKVLMEKFERTQENIAQTIGKSXSHVANXMRLLXLPDEVQSYLVSGELTAXHARAIAAAADPVALAKQIIEGGLSVRETEALARKAPNLSAGKSKGGRPPRVKDTDTQALESDLSSVLGLDVSIDHRGSTGTLTITYATLEQLDDLCNRLTRGI

Variants of: B1
Assay: one-hybrid fitness for binding NBS DNA (the Noc-binding site; scaled: cognate 1, non-cognate 0); higher = stronger binding
Details: with NBS DNA site
Procedure, shortened: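 Values were rescaled so that cognate is 1 and non-cognate is 0. Each is a fitness, the log change in a variant's read ratio to wild type from Illumina reads of plasmids before and after selection, with three replicate libraries pooled and variants under 10 reads dropped. Selection of the Caulobacter ParB libraries, four specificity codons randomised, used E. coli USO with a HIS3 reporter, site 19 bp from the promoter, on M9-minus-histidine with 0.1 mM IPTG and 5 mM 3-AT for 48 hours at 37°C.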

one-hybrid fitness for binding NBS DNA, 0.347:
QRHF

one-hybrid fitness for binding NBS DNA, 0.669:
KRWT

one-hybrid fitness for binding NBS DNA, 0.508:
RSNS

one-hybrid fitness for binding NBS DNA, 0.256:
RHWR

one-hybrid fitness for binding NBS DNA, 0.228:
QSVS
REKR

one-hybrid fitness for binding NBS DNA, 0.718:
QRHS

one-hybrid fitness for binding NBS DNA, 0.617:
QRAA

one-hybrid fitness for binding NBS DNA, 0.438:
QRHM

one-hybrid fitness for binding NBS DNA, 0.433:
RVCT

one-hybrid fitness for binding NBS DNA, 0.929:
RRKR

one-hybrid fitness for binding NBS DNA, 0.296:
QSCS

one-hybrid fitness for binding NBS DNA, 0.381:
QCVS

one-hybrid fitness for binding NBS DNA, 0.811:
QTRS

one-hybrid fitness for binding NBS DNA, 0.317:
QTES

one-hybrid fitness for binding NBS DNA, 0.495:
QTCS

one-hybrid fitness for binding NBS DNA, 0.61:
QRHH

one-hybrid fitness for binding NBS DNA, 0.674:
KRRT

one-hybrid fitness for binding NBS DNA, 0.557:
RCNS

one-hybrid fitness for binding NBS DNA, 0.424:
QMKV

one-hybrid fitness for binding NBS DNA, 0.32:
QDKR

one-hybrid fitness for binding NBS DNA, 0.537:
KRGT

one-hybrid fitness for binding NBS DNA, 0.333:
QCHH

one-hybrid fitness for binding NBS DNA, 0.651:
KRHT

one-hybrid fitness for binding NBS DNA, 0.469:
KRLT

one-hybrid fitness for binding NBS DNA, 0.561:
QRVS

one-hybrid fitness for binding NBS DNA, 0.982:
QAKR

one-hybrid fitness for binding NBS DNA, 0.437:
QRHC
QRHN

one-hybrid fitness for binding NBS DNA, 0.229:
QSKP

one-hybrid fitness for binding NBS DNA, 0.932:
QLKR

one-hybrid fitness for binding NBS DNA, 0.393:
QCCS

one-hybrid fitness for binding NBS DNA, 0.481:
KRIT
RMNS

one-hybrid fitness for binding NBS DNA, 0.398:
QSKV
QTIS

one-hybrid fitness for binding NBS DNA, 0.221:
QTIH

one-hybrid fitness for binding NBS DNA, 0.267:
QIKV

one-hybrid fitness for binding NBS DNA, 1.08:
QCKR

one-hybrid fitness for binding NBS DNA, 0.34:
QLVR

one-hybrid fitness for binding NBS DNA, 0.382:
QCLS

one-hybrid fitness for binding NBS DNA, 0.558:
KRCT

one-hybrid fitness for binding NBS DNA, 0.203:
QSKD
WWKR

one-hybrid fitness for binding NBS DNA, 0.507:
QTYS

one-hybrid fitness for binding NBS DNA, 0.44:
QHKV

one-hybrid fitness for binding NBS DNA, 0.494:
QRFA

one-hybrid fitness for binding NBS DNA, 0.405:
QPKR

one-hybrid fitness for binding NBS DNA, 0.329:
RHLR

one-hybrid fitness for binding NBS DNA, 0.404:
QRKP

one-hybrid fitness for binding NBS DNA, 0.318:
QLKM

one-hybrid fitness for binding NBS DNA, 0.38:
QMCS

one-hybrid fitness for binding NBS DNA, 0.447:
RHHR

one-hybrid fitness for binding NBS DNA, 0.331:
RFNS

one-hybrid fitness for binding NBS DNA, 0.573:
KRST
QRKN

one-hybrid fitness for binding NBS DNA, 0.305:
KRPT

one-hybrid fitness for binding NBS DNA, 0.493:
RLNS

one-hybrid fitness for binding NBS DNA, 0.358:
QGKR
QAVR
QRHI

one-hybrid fitness for binding NBS DNA, 0.599:
QTKV

one-hybrid fitness for binding NBS DNA, 0.263:
QSLS

one-hybrid fitness for binding NBS DNA, 0.699:
RRVR

one-hybrid fitness for binding NBS DNA, 0.294:
QRHD

one-hybrid fitness for binding NBS DNA, 0.303:
QRHP

one-hybrid fitness for binding NBS DNA, 0.313:
QAKG

one-hybrid fitness for binding NBS DNA, 0.448:
RHQR
RHSR

one-hybrid fitness for binding NBS DNA, 0.202:
QPVS

one-hybrid fitness for binding NBS DNA, 0.314:
QTPS

one-hybrid fitness for binding NBS DNA, 0.504:
QTQS

one-hybrid fitness for binding NBS DNA, 0.613:
KRYT

one-hybrid fitness for binding NBS DNA, ≤ 0.2:
KIDS
YGSP
QMNV
QMVV
QHVV
QTIV
QSVV
QTVV
QHDV
TFNG
WQMG
FYPI
VPIG
DNCR
MCLS
LFAP
LAIW
QPFA
QSFA
QHAA
QVCG
AEFL
MPNG
KCST
KCGT
KRGH
KPET
DRST
KRHP
KAET
KCHT
LDCV
DSPG
EQLY
TMSQ
VICL
MMNR
KRCD
KCYT
DRYT
KCIT
NRCT
NRRT
FRGT
HAIS
WVIG
TARF
LMCG
PVMR
SKSN
CRIR
HDNF
TALC
MHTW
KPWT
NRWT
KCLT
KCQT
KRQP
KPLT
ELNV
NLKK
FRPG
HKCG
PFLC
RHHP
RHIR
RHPR
RHHH
EMNR
WDGG
QAEP
ADMS
PVLV
NCEV
SRIS
DRYY
RHGP
RHGH
RHSH
RHSD
MNYT
VDVI
YLRS
PAHQ
SSQC
FTTS
SMHC
QTCN
QTCP
QPLS
QTIP
CPTM
DVLM
WVEG
TFRM
MYPF
EAVR
PVAE
QMCD
QMCP
QTQN
QTWP
QTWN
QTQP
NTRS
MSSN
FFKL
LPTN
HFHL
QSEF
TASS
DAGG
DEKT
QTLP
QTLD
QPCS
ERTA
TLTL
EMRG
RSND
RMDS
RLDS
RSDS
RPNS
RMNP
RLND
PYGH
TCDT
SICL
ITNT
QLLN
QPKP
AWRM
VLCG
GDPR
GMNC
GYHN
GMFV
GDMV
PAFV
GFQR
KNLN
QIIR
SPHS
GILL
CSWG
VYLS
RVCD
RVCM
RVRN
RVCP
RVCY
RVCN
RVCH
TIPT
LYLM
HSTN
NRKS
DRKS
ANSS
LCGR
TETQ
TNPC
YPLP
YFGS
QNIT
ATQS
NPLV
QRVP
QRPH
QRVD
QPKH
EGSD
SHRM
SFTP
GMTV
AWKC
HLVG
QNYP
MSYR
KGQY
LHCR
RKVV
RPMF
YCQV
FVKY
QSHC
QSHM
QCHG
QCHM
QPHG
QSHQ
TMAD
KMQL
QPHH
ATVR
ASPP
AERS
AVLE
HTYV
WTPE
PKNM
VQKH
SIHM
DQIS
AINC
PFAM

one-hybrid fitness for binding NBS DNA, 0.979:
QSKR

one-hybrid fitness for binding NBS DNA, 0.275:
ERKR

one-hybrid fitness for binding NBS DNA, 0.426:
QTLS

one-hybrid fitness for binding NBS DNA, 0.351:
RVYS

one-hybrid fitness for binding NBS DNA, 0.513:
KRQT

one-hybrid fitness for binding NBS DNA, 0.766:
QRKH

one-hybrid fitness for binding NBS DNA, 0.315:
KCRT

one-hybrid fitness for binding NBS DNA, 0.271:
QIVR

one-hybrid fitness for binding NBS DNA, 0.377:
QRKD

one-hybrid fitness for binding NBS DNA, 0.778:
QRKS

one-hybrid fitness for binding NBS DNA, 0.501:
KRET

one-hybrid fitness for binding NBS DNA, 0.853:
QIKR

one-hybrid fitness for binding NBS DNA, 0.387:
RHYR
QRVH

one-hybrid fitness for binding NBS DNA, 0.656:
RHRR

one-hybrid fitness for binding NBS DNA, 0.259:
QRVN

one-hybrid fitness for binding NBS DNA, 0.269:
QCHQ

one-hybrid fitness for binding NBS DNA, 0.337:
QCKD

one-hybrid fitness for binding NBS DNA, 0.339:
QMAA

one-hybrid fitness for binding NBS DNA, 0.238:
QCHC

one-hybrid fitness for binding NBS DNA, 0.431:
QRHQ

one-hybrid fitness for binding NBS DNA, 0.285:
QEKR

one-hybrid fitness for binding NBS DNA, 0.403:
RHGR
QRHG

one-hybrid fitness for binding NBS DNA, 0.436:
RVCR

one-hybrid fitness for binding NBS DNA, 0.577:
RVRS

one-hybrid fitness for binding NBS DNA, 0.444:
QTWS
RVCS
